Test results: PubChem BioAssay (Tox21)
Results filed as inconclusive are left out. A number with no mark means an inactive call. Calls of active or inactive are those of the source. Calls follow the shape of the full dose curve.

System: thyroid hormone receptor (rat, GH3 cells)
Experiment: qHTS assay to identify small molecule agonists of the thyroid receptor (TR) signaling pathway (AID 743066)
Conditions: GH3.TRE-Luc cells, TR agonist luciferase, 24 h; series mostly up to 83.9 µM; activation: at the top concentration
% is scaled to controls: 0 for no effect and ±100 for the full control effect; potency is read from the fitted curve at half-maximal effect.

SMILES	activation	Potency
CC1=CC(C)C(C=O)C(C)C1 (stereo not drawn)	0.124%	–
Cc1cc(C)c(NC(=O)CN(CC(=O)O)CC(=O)O)c(C)c1Br	2.02%	–
OC/C=C/c1ccccc1	–	inactive
C#CC(O)C(CC)CCCC (stereo not drawn)	-0.692%	–
C=C(C)C(=O)OCCCCCCCCCCCCCCCCCC	0.0623% [at 39.4 µM]	–
C=CCOc1nc(OCC=C)nc(OCC=C)n1	-1.77%	–
CCCCCN(CCCCC)C(=O)C(CCC(=O)O)NC(=O)c1ccc(Cl)c(Cl)c1 (stereo not drawn)	-0.351%	–
OCCCCCCO	2.02% [at 95.2 µM]	–
NS(=O)(=O)c1cc2c(cc1C(F)(F)F)NC(Cc1ccccc1)NS2(=O)=O (stereo not drawn)	0.28% [at 39.4 µM]	–
CCO[Si](CCCN=C=O)(OCC)OCC	0.234%	–
CC(C=O)Cc1ccc(C(C)C)cc1 (stereo not drawn)	-0.427%	–
CC1=CC(=O)CCC1	2.47%	–
O=C(O)/C=C/c1ccc(/C=C/C(=O)O)cc1	-0.393%	–
CCCOCC(C)OCC(C)O (stereo not drawn)	-0.113% [at 95.2 µM]	–
OC[C@H]1O[C@@H]2O[C@H]3[C@H](O)[C@@H](O)[C@@H](O[C@H]4[C@H](O)[C@@H](O)[C@@H](O[C@H]5[C@H](O)[C@@H](O)[C@@H](O[C@H]6[C@H](O)[C@@H](O)[C@@H](O[C@H]7[C@H](O)[C@@H](O)[C@@H](O[C@H]8[C@H](O)[C@@H](O)[C@@H](O[C@H]9[C@H](O)[C@@H](O)[C@@H](O[C@H]1[C@H](O)[C@H]2O)O[C@@H]9CO)O[C@@H]8CO)O[C@@H]7CO)O[C@@H]6CO)O[C@@H]5CO)O[C@@H]4CO)O[C@@H]3CO	-0.374% [at 39.4 µM]	–
OCc1ccccn1	1.56%	–
NC(=O)CCCCC1CCSS1 (stereo not drawn)	2.55%	–
CSc1ccc(C=O)cc1	0.0593%	–
CCCc1ccccc1O	0.4%	–

SMILES	activation	Potency
CCCC(=O)O[C@]1(C(=O)CCl)[C@@H](C)C[C@H]2[C@@H]3CCC4=CC(=O)C=C[C@]4(C)[C@@]3(F)C(=O)C[C@@]21C	-5.38%	–
CCOC(=O)Cn1c(=O)sc2cccc(Cl)c21	0.828%	–
COC(=O)CCCC(=O)O	-3.06%	–
C/C=C1\C(=O)C[C@H]2[C@@H]3CCC4=CC(=O)CC[C@]4(C)[C@H]3CC[C@]12C	-3.83%	–
FC(F)(F)C(F)(F)C(F)(F)C(F)(F)C(F)(F)C(F)(F)C(F)(F)C(F)(F)C(F)(F)C(F)(F)F	0.424% [at 8.08 µM]	–
C=CC(=O)OCCCCCC	0.592%	–
COc1cc(CCC(C)=O)ccc1O	6.76%	–
CCn1cc(C(=O)O)c(=O)c2cc(F)c(N3CCN(C)CC3)cc21	0.488%	–
O=S(=O)(O)c1ccccc1O	0.308%	–
C#CC(O)CCCCC (stereo not drawn)	-1.22% [at 95.2 µM]	–
Cc1c(C)n(CCN(C)C)c2ccc(C(=O)OCCN(C)C)cc12	-3.26%	–
C=CC(=O)N1CCOCC1	2.19%	–
OCC(O)[C@@H](O)[C@H](O)[C@H](O)CO[C@H]1O[C@H](CO)[C@@H](O)[C@H](O)[C@H]1O (stereo partly drawn)	-0.271%	–
CCCCCCCCC=O	0.0943%	–
CC(CCO)CCCC(C)(C)O (stereo not drawn)	–	27.3 µM (active)
C[C@H]1O[C@@H](n2cc(F)c(=O)[nH]c2=O)[C@H](O)[C@@H]1O	0.61%	–
CCCCCCCCCCC1CO1 (stereo not drawn)	-0.505%	–
N[C@@H](CS)C(=O)O	-0.358% [at 95.2 µM]	–
C=C(C)C(=O)NCCC[N+](C)(C)C	0.478%	–
